Sampled rows, rich in hits. Any-hit rate of the full collection: about 6%.
D1 ag: activates the human D1 dopamine receptor; 360,000 tested, 1% active; P21728; AID 504660; HEK293 T-REx D1 cells, calcium flux, agonist mode; activation, % at 2 µM; in the data active = activation above about 30%; note: 0% is about no effect
Target sequence (P21728 whole entry, looked up): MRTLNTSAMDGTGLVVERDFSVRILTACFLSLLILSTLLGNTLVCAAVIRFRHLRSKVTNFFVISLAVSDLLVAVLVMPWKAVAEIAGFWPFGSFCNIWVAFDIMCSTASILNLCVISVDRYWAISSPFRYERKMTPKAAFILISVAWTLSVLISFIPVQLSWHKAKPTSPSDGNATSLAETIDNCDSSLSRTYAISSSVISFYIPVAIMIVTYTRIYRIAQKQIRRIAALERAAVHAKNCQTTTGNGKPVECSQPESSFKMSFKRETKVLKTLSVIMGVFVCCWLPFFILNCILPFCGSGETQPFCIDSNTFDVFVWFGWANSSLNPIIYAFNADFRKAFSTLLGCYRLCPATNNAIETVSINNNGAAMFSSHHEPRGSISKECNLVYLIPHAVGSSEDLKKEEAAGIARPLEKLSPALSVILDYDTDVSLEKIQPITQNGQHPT
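Agonism was scored from calcium flux recorded over 180 s (1 read/s) after pintool compound addition, following a 10-cycle baseline. Cells were inducible force-coupled HEK293 TREx D1, plated overnight at 30 C and loaded with no-wash calcium dye.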
D3 antag: blocks the human D3 dopamine receptor; P35462; D3R cells, DiscoveRx beta-arrestin luminescence, antagonist mode; active compounds read low; max response, negative = inhibition, %; 360,000 tested, 2.5% active; AID 652054; in the data active = max response below about -50%; inconclusive = no clear call, values can overlap the other calls; note: % is set by controls: 0 for no effect and ±100 for the full control effect
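Cells expressing the human receptor were seeded at 1500 cells/well, incubated overnight at 37 degrees C in 5% CO2, then exposed to library compounds with dopamine controls for 90 minutes at 37 degrees C before luminescent detection.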
D1 potentiator: potentiators of human D1 dopamine receptor | P21728 | HEK293 TREx D1 cells, calcium flux, dopamine EC20 potentiation | potentiation, % at 10 µM | AID 504651 | 360,000 tested, 0.036% active; in the data active = potentiation above about 30%; note: 0% is about no effect
DRD3 agonist: D3 dopamine receptor (human) agonism. D3R DiscoveRx beta-arrestin cells, luminescence, 90 min. AID 652048. P35462. 410,000 tested, 0.58% active. max activation, %; in the data active = max activation above about 30%; note: 0% is about no effect
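Cells at 1500/well, incubated overnight, then treated with pinned compounds (dopamine as control) for 90 min at 37 degrees C. DiscoveRx reagent added for 30 - 60 minutes at room temperature; luminescence read.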
D1 antagonist: antagonists of human D1 dopamine receptor; P21728; HEK293 TREx D1 cells, calcium flux, dopamine EC80; active compounds read low; activity change, negative = inhibition, % at 10 µM; 360,000 tested, 3.2% active; AID 504652; in the data active = activity change below about -30%; note: % is set by controls: 0 for no effect and ±100 for the full control effect
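Tetracycline-induced HEK293 T-REx cells with force-coupled D1 receptor were loaded with a no-wash calcium dye. Compound was added after a 10 s baseline and read kinetically for 180 s; EC80 dopamine was then added and calcium flux followed another 180 s.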
* = called active by the depositor; ? = inconclusive; · = not tested or not shown; ! = a repeat was not active.

SMILES	D1 ag	D3 antag	D1 potentiator	DRD3 agonist	D1 antagonist
O=C(COc1ccc(Br)cc1)NCCCNC(=O)c1cccnc1	-0.4	-16.8	-2.5	5.4	-2.3
O=C(NCc1n[nH]c(=S)n1Cc1ccccc1)c1ccc(Cl)cc1Cl	4.5	-5.1	-0.3	-2.4	-31.4*
CCN(CC)CCNC(=O)c1cc2cc3ccc(OC)cc3nc2o1	1.2	-11.1	9.3	-6.3	-35.2*
COC(=O)c1ccccc1NC(=O)c1ccc(-c2nc(COc3ccccc3)c(C)o2)cc1	-0.2	·	0.6	-15.7	0.1
Cc1ccc([N+](=O)[O-])c(OCCN2CCCCCC2)c1	4.1	-90.1*	-13.6	-14.5	1.8
CCCCN(CCCC)CCCNC(=O)c1cc(-c2ccc(Cl)s2)nc2ccccc12	17.0	·	-0.2	-21.7	1.2
O=C(COc1ccccc1)N(Cc1nnc(-c2ccccc2Cl)o1)C1CC1	1.4	-24.0	0.9	-18.2	-10.1
COc1ccc(C(=O)CCN2CCN(c3ccccc3F)CC2)cc1	4.1	-98.9*	-10.9	-10.2	·
Cc1ccc(-c2nnn(C/C(N)=N/O)n2)cc1	5.8	14.6	-2.5	3.2	-38.9*
COc1ccccc1C(=O)Nc1ccc2nc(SCC(=O)N(C)c3ccccc3)sc2c1	8.2	·	0.6	38.6*	-1.8
O=C1NC2(CCCCC2)C(=O)N1CC(=O)N(Cc1ccccc1)c1ccccc1	0.7	-17.0	-16.1	-6.6	-12.4
CC(=O)N(c1cccc(Br)c1)C1C=CS(=O)(=O)C1 (configuration not stated)	-0.1	-66.9*	-1.8	-14.8	-0.5
COC(=O)c1c(NC(=O)c2cc(=O)c3cc(C)cc(C)c3o2)sc2c1CCC2	1.3	·	1.2	14.5	0.4
COc1ccc(CCC(C)NCCc2ccc(Cl)cc2Cl)cc1 (configuration not stated)	50.9*	0.0	-8.8	-2.6	23.6
COc1cccc(NC(=O)N(CCCN2CCOCC2)C(C)c2cc3cccc(OC)c3o2)c1 (configuration not stated)	-0.4	?	-3.2	-13.7	-4.3
CC(C)CNc1nc(Oc2ccc(=O)n(C)n2)nc(N2CCOCC2)n1	3.3	-22.7	-12.3	3.1	-43.3*
COc1cccc(C(=O)NC2CC3CCCC(C2)N3Cc2ccc(F)cc2)c1 (configuration not stated)	·	-107.0*	·	-11.6	·
Cc1ccc(Cl)cc1NC(=O)CSc1nc2c(c(=O)[nH]1)CN(Cc1ccccc1)CC2	9.6	·	-2.9	5.5	-80.7*
Cc1ccc(-c2c(C(=O)Nc3ccc(F)c(F)c3)oc(=O)c3ccccc23)cc1	4.0	·	-1.9	3.6	-1.0
CCCCCOc1ccc(CSC(=N)N)cc1[N+](=O)[O-]	55.9*	8.9	-0.8	1.3	35.0
O=Cc1cccc(OCc2cn(CC(=O)c3ccc(O)cc3)nn2)c1	·	-52.6*	·	-11.8	·
O=C(N/N=C/c1c(O)ccc2ccccc12)c1cccc(C(F)(F)F)c1	162.0*	158.9	9.2	11.0	-31.4*
COC(=O)C1=[N+]([O-])OC(C(=O)OC)C1c1c[nH]c2ccccc12 (configuration not stated)	2.9	-55.8*	-2.9	6.5	-5.1
CCOc1ccc(S(=O)(=O)N2CCC(N3CCN(Cc4ccc(F)cc4)C(=O)C3=O)CC2)cc1	3.5	·	-2.2	6.3	-4.3
O=[N+]([O-])c1ccccc1OCCNCc1ccccc1	8.7	-85.8*	-12.9	24.5	-23.8
SMILES	D1 ag	D3 antag	D1 potentiator	DRD3 agonist	D1 antagonist
CC1CN(Cc2c(O)ccc3c(=O)c(-c4ccccc4)coc23)CC(C)O1 (configuration not stated)	0.6	5.1	1.9	10.0	-14.2
O=C(COC(=O)c1ccc(O)cc1)Nc1ccc(S(=O)(=O)N2CCCC2)cc1	·	-0.1	·	0.7	·
CC(=O)N1c2ccc(S(=O)(=O)N3CCC(C(=O)NC4CCC(C)CC4)CC3)cc2CC1C (configuration not stated)	-0.2	1.7	-3.7	30.0*	-21.6
O=C1C=CC2(C=C1)O[C@H](Cc1ccccc1)[C@@H](Cc1ccccc1)O2	·	-109.0*	·	-29.6	·
Cn1c(=O)c2nc(SCC(=O)Nc3cc(Cl)cc(Cl)c3)n(C)c2n(C)c1=O	3.0	·	-2.5	0.4	·
CCN(CCNC(=O)C1CCN(Cc2nc(-c3cccc(Cl)c3)oc2C)CC1)c1ccccc1	47.4*	-10.4	-5.2	3.8	-43.9*
CC(C)CC1Nc2ncnc(N3CCOCC3)c2N(Cc2ccccc2)C1=O (configuration not stated)	·	1.1	·	60.5*!	·
O=C(COc1ccc(Cl)cc1)Nc1ccc2nc(SCC(=O)N3CCOCC3)sc2c1	10.7	·	-1.9	10.3	-35.9*
Cc1cc(C)n(C(=O)CCCCCCCC(=O)n2nc(C)cc2C)n1	-1.3	11.1	3.8	-5.8	-0.9
COc1cc(NC(=O)CSc2nc(-c3ccco3)cc(C(F)(F)F)n2)cc(OC)c1OC	1.8	·	2.8	-2.9	-3.1
CC1CCc2cc(F)ccc2N1C(=O)CSc1nnc2c(n1)[nH]c1ccc(F)cc12 (configuration not stated)	13.5	5.0	-8.3	-4.0	-36.5*
Brc1cccc(OCCN2CCOCC2)c1	-3.2	?	-4.7	7.7	33.8
Cc1nc(C)c(-c2ccc(SCC(=O)Nc3ccc(Cl)c(Cl)c3)nn2)s1	6.4	·	-5.7	-1.3	-13.0
COc1cc(C2CC(=O)c3cnc(NC(=O)COc4ccccc4)nc3C2)cc(OC)c1OC (configuration not stated)	1.7	6.3	-3.2	36.3*	-30.0*
Cc1ccc(OCC(O)Cn2c(=N)n(CCN3CCCCC3)c3ccccc32)cc1 (configuration not stated)	15.9	-63.1*	0.2	-10.4	-5.4
CC1CN(Cc2c(O)ccc3c2oc(=O)c2ccccc23)CC(C)O1 (configuration not stated)	2.4	-66.2*	6.0	-30.4	-7.8
Cc1cccc(N2CCN(c3nc4ccc(C)cc4n4cnnc34)CC2C)c1 (configuration not stated)	1.2	·	-3.9	-6.6	9.4
COc1ccc(CN2C(=O)C(Cc3ccccc3)Nc3ncnc(N4CCCCC4)c32)cc1 (configuration not stated)	0.6	-53.1*	10.8	-23.9	24.0
O=C(COc1ccc2ccccc2c1)Nc1ccc(Cc2ccncc2)cc1	27.1	-16.5	-7.5	-9.2	-34.2*
COc1ccc(C2CCCN2C(=S)Nc2cccc(Cl)c2)cc1OC (configuration not stated)	2.3	-8.9	0.7	12.9	-2.4
CCOCCc1nnc(NC(=O)C(=O)c2cc(C)n(-c3ccc(C)cc3C)c2C)s1	-2.1	·	4.5	0.3	5.0
CCOc1ccc(C2c3c(oc4ccc(C)cc4c3=O)C(=O)N2c2nc(C)c(C)s2)cc1OC (configuration not stated)	-1.0	·	-0.8	-12.5	13.8
O=C(N/N=C/c1ccc(O)cc1O)c1ccncc1	5.0	29.3	1.3	41.6*	-15.1
Cc1ccc(-n2ccnc(NCCc3ccc(S(N)(=O)=O)cc3)c2=O)cc1C	0.7	·	-3.8	-8.3	-4.4
COc1ccc(OCCC(=O)Nc2nccs2)cc1	5.5	8.0	3.4	7.0	-2.1
CCCCCCCCCCOC(=O)Cn1c(COc2ccc(OC)cc2)[n+](C)c2ccccc21	138.5*	?	-4.2	4.0	-17.5
CC1=NN(C(N)=S)C(=O)C1N=Nc1ccc(O)cc1 (configuration not stated)	3.0	-66.2*	-1.4	15.9	-7.5
CC(C)(C)Nc1nc(Cl)nc(NC(C)(C)C)n1	-1.1	-18.6	-6.0	-7.6	-19.6
C=CCc1cccc2cc(-c3nc4ccc(C)cc4[nH]3)c(=O)oc12	65.7*	·	2.9	3.6	-41.9*
O=C(NCc1ccco1)c1ccccc1NS(=O)(=O)c1ccc(Cl)s1	20.8	?	-1.4	1.4	·
